# Results from PubChem BioAssay (NCI).
# The panel holds about 83,000 compounds, 20% with a hit somewhere; the sample as a whole holds those more often.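 Note: values are percent growth. 100 is the growth of untreated cells, values between 100 and 0 indicate rising inhibition; between -100 and 0 indicates cell death.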 A number with no mark means an inactive call. The source made the active and inactive calls. How the source made its calls: active means growth percent below 10; inactive means the rest.
# Key:
# Assay in all cases: NCI-60 one-dose screen, 48 h (100 = growth as untreated, 0 = no growth, -100 = all killed)
# SK-MEL-2 melanoma = test system: SK-MEL-2 melanoma
# EKVX NSCLC = test system: EKVX NSCLC
# SN12C renal = test system: SN12C renal
# UO-31 renal = test system: UO-31 renal
# TK-10 renal = test system: TK-10 renal
# ACHN renal = test system: ACHN renal
# A498 renal = test system: A498 renal
# CCRF-CEM leukemia = test system: CCRF-CEM leukemia
# MOLT-4 leukemia = test system: MOLT-4 leukemia
# SR leukemia = test system: SR leukemia
# RPMI-8226 leukemia = test system: RPMI-8226 leukemia
# OVCAR-8 ovarian = test system: OVCAR-8 ovarian
# OVCAR-5 ovarian = test system: OVCAR-5 ovarian
# OVCAR-4 ovarian = test system: OVCAR-4 ovarian
# SK-OV-3 ovarian = test system: SK-OV-3 ovarian
# IGROV1 ovarian = test system: IGROV1 ovarian
# OVCAR-3 ovarian = test system: OVCAR-3 ovarian
# HS 578T breast = test system: HS 578T breast
# NCI/ADR-RES ovarian = test system: NCI/ADR-RES ovarian
# CAKI-1 renal = test system: CAKI-1 renal
smiles,measurement,setting,value
CC(=O)/C=C/c1ccc(N(CCO)Cc2ccc(C(C)(C)C)cc2)cc1,growth,SK-MEL-2 melanoma; 10 µM,93.3%
same,growth,SK-MEL-2 melanoma; 100 µM,-75.2% (active)
same,growth,EKVX NSCLC; 10 µM,57.4%
same,growth,EKVX NSCLC; 100 µM,-86.5% (active)
same,growth,SN12C renal; 10 µM,73%
same,growth,SN12C renal; 100 µM,-86.4% (active)
same,growth,UO-31 renal; 10 µM,47.2%
same,growth,UO-31 renal; 100 µM,-100% (active)
same,growth,TK-10 renal; 10 µM,96.7%
same,growth,TK-10 renal; 100 µM,-96.7% (active)
same,growth,ACHN renal; 10 µM unless noted,80.5%
same,growth,A498 renal; 10 µM,78.6%
same,growth,A498 renal; 100 µM,-98.3% (active)
same,growth,CCRF-CEM leukemia; 10 µM unless noted,-47.9% [100 µM] (active)
same,growth,MOLT-4 leukemia; 10 µM,54%
same,growth,MOLT-4 leukemia; 100 µM,-47.4% (active)
same,growth,SR leukemia; 10 µM,83%
same,growth,SR leukemia; 100 µM,-62.1% (active)
same,growth,RPMI-8226 leukemia; 10 µM,84.7%
same,growth,RPMI-8226 leukemia; 100 µM,-34.9% (active)
same,growth,OVCAR-8 ovarian; 10 µM,80.7%
same,growth,OVCAR-8 ovarian; 100 µM,-81.1% (active)
same,growth,OVCAR-5 ovarian; 10 µM,78.2%
same,growth,OVCAR-5 ovarian; 100 µM,-98.5% (active)
same,growth,OVCAR-4 ovarian; 10 µM,65.7%
same,growth,OVCAR-4 ovarian; 100 µM,-89.2% (active)
same,growth,SK-OV-3 ovarian; 10 µM,83.7%
same,growth,SK-OV-3 ovarian; 100 µM,-99% (active)
same,growth,IGROV1 ovarian; 10 µM,96.6%
same,growth,IGROV1 ovarian; 100 µM,-65.9% (active)
same,growth,OVCAR-3 ovarian; 10 µM,84.4%
same,growth,OVCAR-3 ovarian; 100 µM,-95% (active)
same,growth,HS 578T breast; 10 µM,65%
same,growth,HS 578T breast; 100 µM,-52.9% (active)
same,growth,NCI/ADR-RES ovarian; 10 µM,67%
same,growth,NCI/ADR-RES ovarian; 100 µM,-88.3% (active)
CC/C(=C(/c1ccc(Cl)cc1)c1ccc(OCCN2CCOCC2)cc1)c1ccccc1,growth,SK-MEL-2 melanoma; 10 µM unless noted,93.7%
same,growth,EKVX NSCLC; 10 µM unless noted,85.1%
same,growth,SN12C renal; 10 µM unless noted,95.8%
same,growth,UO-31 renal; 10 µM unless noted,86.4%
same,growth,TK-10 renal; 10 µM unless noted,108%
same,growth,ACHN renal; 10 µM unless noted,98.3%
same,growth,CAKI-1 renal; 10 µM unless noted,69.4%
same,growth,A498 renal; 10 µM unless noted,99.7%
same,growth,CCRF-CEM leukemia; 10 µM unless noted,83.9%
same,growth,MOLT-4 leukemia; 10 µM unless noted,86%
same,growth,SR leukemia; 10 µM unless noted,85.1%
same,growth,RPMI-8226 leukemia; 10 µM unless noted,80.3%
same,growth,OVCAR-8 ovarian; 10 µM unless noted,91.6%
same,growth,OVCAR-5 ovarian; 10 µM unless noted,100%
same,growth,OVCAR-4 ovarian; 10 µM unless noted,100%
same,growth,SK-OV-3 ovarian; 10 µM unless noted,116%
same,growth,IGROV1 ovarian; 10 µM unless noted,108%
same,growth,OVCAR-3 ovarian; 10 µM unless noted,96%
same,growth,HS 578T breast; 10 µM unless noted,99.2%
same,growth,NCI/ADR-RES ovarian; 10 µM unless noted,103%
Cc1ccc(-c2nc([P+](c3ccccc3)(c3ccccc3)c3ccccc3)c(Nc3ccccc3)o2)cc1,growth,SK-MEL-2 melanoma; 10 µM unless noted,-58.8% (active)
same,growth,EKVX NSCLC; 10 µM unless noted,-2.84% (active)
same,growth,SN12C renal; 10 µM unless noted,2.84% (active)
same,growth,UO-31 renal; 10 µM unless noted,-23.5% (active)
same,growth,TK-10 renal; 10 µM unless noted,8.06% (active)
same,growth,ACHN renal; 10 µM unless noted,-11.6% (active)
same,growth,CAKI-1 renal; 10 µM unless noted,-27.8% (active)
same,growth,A498 renal; 10 µM unless noted,-37.9% (active)
same,growth,CCRF-CEM leukemia; 10 µM unless noted,0.282% (active)
same,growth,MOLT-4 leukemia; 10 µM unless noted,-9.22% (active)
same,growth,SR leukemia; 10 µM unless noted,-27.1% (active)
same,growth,RPMI-8226 leukemia; 10 µM unless noted,-50.4% (active)
same,growth,OVCAR-8 ovarian; 10 µM unless noted,-21.5% (active)
same,growth,OVCAR-5 ovarian; 10 µM unless noted,8.46% (active)
same,growth,OVCAR-4 ovarian; 10 µM unless noted,-5.24% (active)
same,growth,SK-OV-3 ovarian; 10 µM unless noted,-9.23% (active)
same,growth,IGROV1 ovarian; 10 µM unless noted,15%
same,growth,OVCAR-3 ovarian; 10 µM unless noted,-12.1% (active)
same,growth,HS 578T breast; 10 µM unless noted,-31.1% (active)
same,growth,NCI/ADR-RES ovarian; 10 µM unless noted,-3.38% (active)
CN(C)CCNc1ncc(F)c(-c2cnc3cc(-c4cnn(C)c4)ccn23)n1,growth,SK-MEL-2 melanoma; 0.005 µM,109%
same,growth,SK-MEL-2 melanoma; 30 µM,64.6%
same,growth,EKVX NSCLC; 0.005 µM,97%
same,growth,EKVX NSCLC; 30 µM,70.1%
same,growth,SN12C renal; 0.005 µM,98.4%
same,growth,SN12C renal; 30 µM,30.7%
same,growth,UO-31 renal; 0.005 µM,94%
same,growth,UO-31 renal; 30 µM,17.1%
same,growth,TK-10 renal; 0.005 µM,105%
same,growth,TK-10 renal; 30 µM,56.4%
same,growth,ACHN renal; 0.005 µM,96.7%
same,growth,ACHN renal; 30 µM,15.5%
same,growth,CAKI-1 renal; 0.005 µM,99.5%
same,growth,CAKI-1 renal; 30 µM,15.5%
same,growth,A498 renal; 0.005 µM,99%
same,growth,A498 renal; 30 µM,41.9%
same,growth,CCRF-CEM leukemia; 0.005 µM,101%
same,growth,CCRF-CEM leukemia; 30 µM,14.1%
same,growth,MOLT-4 leukemia; 0.005 µM,104%
same,growth,MOLT-4 leukemia; 30 µM,1.39% (active)
same,growth,SR leukemia; 0.005 µM,99.9%
same,growth,SR leukemia; 30 µM,5.34% (active)
same,growth,RPMI-8226 leukemia; 10 µM unless noted,98.3% [0.005 µM]
same,growth,OVCAR-8 ovarian; 0.005 µM,99.9%
same,growth,OVCAR-8 ovarian; 30 µM,54.3%
same,growth,OVCAR-4 ovarian; 0.005 µM,105%
same,growth,OVCAR-4 ovarian; 30 µM,38.6%
same,growth,SK-OV-3 ovarian; 10 µM unless noted,21% [30 µM]
same,growth,IGROV1 ovarian; 0.005 µM,108%
same,growth,IGROV1 ovarian; 30 µM,22.6%
same,growth,OVCAR-3 ovarian; 0.005 µM,109%
same,growth,OVCAR-3 ovarian; 30 µM,75.3%
same,growth,HS 578T breast; 0.005 µM,101%
same,growth,HS 578T breast; 30 µM,60%
same,growth,NCI/ADR-RES ovarian; 0.005 µM,101%
same,growth,NCI/ADR-RES ovarian; 30 µM,62.3%
CON1CCC[C@]2(C)[C@H]3CC[C@@H]4[C@H]5[C@@H](O)C(C)(C)CC[C@]5(CO)CC[C@@]4(C)[C@]3(C)CC[C@H]2C1(C)C,growth,SK-MEL-2 melanoma; 10 µM unless noted,103%
same,growth,EKVX NSCLC; 10 µM unless noted,98.1%
same,growth,SN12C renal; 10 µM unless noted,93.1%
same,growth,UO-31 renal; 10 µM unless noted,95.2%
same,growth,TK-10 renal; 10 µM unless noted,105%
same,growth,ACHN renal; 10 µM unless noted,107%
same,growth,CAKI-1 renal; 10 µM unless noted,97.4%
same,growth,A498 renal; 10 µM unless noted,114%
same,growth,CCRF-CEM leukemia; 10 µM unless noted,94.5%
same,growth,MOLT-4 leukemia; 10 µM unless noted,83.7%
same,growth,SR leukemia; 10 µM unless noted,88.4%
same,growth,RPMI-8226 leukemia; 10 µM unless noted,89.1%
same,growth,OVCAR-8 ovarian; 10 µM unless noted,95.2%
same,growth,OVCAR-5 ovarian; 10 µM unless noted,102%
same,growth,OVCAR-4 ovarian; 10 µM unless noted,100%
same,growth,SK-OV-3 ovarian; 10 µM unless noted,90.1%
same,growth,IGROV1 ovarian; 10 µM unless noted,103%
same,growth,OVCAR-3 ovarian; 10 µM unless noted,104%
same,growth,HS 578T breast; 10 µM unless noted,108%
same,growth,NCI/ADR-RES ovarian; 10 µM unless noted,111%
COc1ccc(C(=O)/C=C/c2ccc(OCc3cccc(C(F)(F)F)c3)c(OC)c2)cc1OC,growth,SK-MEL-2 melanoma; 10 µM,89.1%
same,growth,SK-MEL-2 melanoma; 100 µM,32.6%
same,growth,EKVX NSCLC; 10 µM,114%
same,growth,EKVX NSCLC; 100 µM,16.1%
same,growth,SN12C renal; 10 µM,97%
same,growth,SN12C renal; 100 µM,17%
same,growth,UO-31 renal; 10 µM,67.2%
same,growth,UO-31 renal; 100 µM,24.6%
same,growth,TK-10 renal; 10 µM,117%
same,growth,TK-10 renal; 100 µM,7.32% (active)
same,growth,ACHN renal; 10 µM unless noted,93.4%
same,growth,A498 renal; 10 µM,93.9%
same,growth,A498 renal; 100 µM,-12.8% (active)
same,growth,CCRF-CEM leukemia; 10 µM,51.1%
same,growth,CCRF-CEM leukemia; 100 µM,12.6%
same,growth,MOLT-4 leukemia; 10 µM,42.2%
same,growth,MOLT-4 leukemia; 100 µM,-3.95% (active)
same,growth,SR leukemia; 10 µM,36.8%
same,growth,SR leukemia; 100 µM,5.42% (active)
same,growth,RPMI-8226 leukemia; 10 µM,29.7%
same,growth,RPMI-8226 leukemia; 100 µM,-0.397% (active)
same,growth,OVCAR-8 ovarian; 10 µM,67.1%
same,growth,OVCAR-8 ovarian; 100 µM,4.75% (active)
same,growth,OVCAR-5 ovarian; 10 µM,109%
same,growth,OVCAR-5 ovarian; 100 µM,51.5%
same,growth,OVCAR-4 ovarian; 10 µM,74.9%
same,growth,OVCAR-4 ovarian; 100 µM,20.3%
same,growth,SK-OV-3 ovarian; 10 µM,88.7%
same,growth,SK-OV-3 ovarian; 100 µM,20%
same,growth,IGROV1 ovarian; 10 µM,93.6%
